Pf growth 96h: Primary qHTS for delayed death inhibitors of the malarial parasite plastid, 96 hour incubation. Potency, µM (doses to about 28.7 µM), inactives show top-dose activity change, negative = inhibition, hits mostly inhibitors. P. falciparum luciferase reporter growth, 96 h. actives 6.9% (n = 320,000); further: potency means the concentration at half of the fitted maximal effect; on the % scale 0 is the no-effect control and ±100 the full control effect
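P. falciparum expressing integrated firefly luciferase, in erythrocytes at 2% hematocrit, 0.05% parasitemia, incubated with compounds 96 h at 37 C, 5% CO2. Growth inhibition read as loss of luminescence; two-generation exposure targets delayed-death apicoplast inhibitors.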
HCMV antiviral: qHTS Assay for inhibitors of the human cytomegalovirus (HCMV); HFF cells, HCMV-luciferase reporter, 72 h; stronger effect = lower value; activity change, negative = inhibition, % at 57.5 µM; actives 4.5% (n = 410,000); in the data active means activity change below about -60%; inconclusive means no clear call, values can overlap the other calls; inactive means above about -39%; further: on the % scale 0 is the no-effect control and ±100 the full control effect
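Human foreskin fibroblasts infected with luciferase-reporter HCMV at MOI 1 PFU/cell, compounds at two doses. Luciferase measured 72 h post infection; normalized to buffer-only basal and Salinomycin (10uM) controls.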
Shiga inhibitor: A qHTS for Small Molecule Inhibitors of Shiga Toxin. Vero cells, Shiga toxin protein synthesis inhibition reporter. inhibition, % at 38.7 µM. actives 9.2% (n = 290,000); in the data active means inhibition mostly above about 28%, no sharp cut-off; inactive means mostly below about 43%; further: 0% is about no effect
CHX counter: Cycloheximide Counterscreen for Small Molecule Inhibitors of Shiga Toxin; max response, %; AID 2314, 2010; cell reporter, cycloheximide protein synthesis inhibition counterscreen; actives 12% (n = 300,000); in the data active means max response mostly above about 13%, no sharp cut-off; inactive means mostly below about 14%; further: read at 38.3 µM for the half of the compounds with a filed dose; 0% is about no effect
Pf growth 48h: Primary qHTS for delayed death inhibitors of the malarial parasite plastid, 48 hour incubation. P. falciparum luciferase growth in erythrocytes, 48 h. Potency, µM (titrated, usually from 28.7 µM), inactives show at the highest dose activity change, negative = inhibition, most hits filed as inhibitors. actives 5.9% (n = 310,000); further: potency means the concentration at half of the fitted maximal effect; on the % scale 0 is the no-effect control and ±100 the full control effect
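Erythrocytes infected with P. falciparum carrying an integrated firefly luciferase reporter (2% hematocrit, 0.1% parasitemia final) were exposed to compounds in RPMI 1640 with 0.5% Albumax at 37 C, 5% CO2. Growth inhibition was scored as reduced luminescence.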
* hit, by the source's call; u = inconclusive; x = no result given. The list is not random: actives were taken first. Their share in the collection is about 20%. Unless noted, the call rests on the fitted dose curve; in most records, active means well fitted inhibition curve with a large enough effect; inconclusive means small, poorly fitted or top-dose-only effect, or another doubt; inactive means no such curve, though single readings can be large or run the other way.

SMILES | Pf growth 96h | HCMV antiviral | Shiga inhibitor | CHX counter | Pf growth 48h
CC1CN(c2ccccc2)NC1=O (configuration not stated) | 27% | 10 | 11 | 11 | 9%
N#Cc1cc2c(nc1SCC(=O)Nc1ccc(OC(F)(F)F)cc1)C1CCN2CC1 | x | -72* | x | x | x
O=C(NC(=S)N1CCN(c2ccc(F)cc2)CC1)C12CC3CC(CC(C3)C1)C2 | u | -25 | -26 | -3 | u
Cc1cccc(C(=O)Nc2cccc(C(=O)Nc3cc(C)ccn3)c2)c1 | u | x | 9 | 8.5* | 1%
COc1ccc(-c2cc(=NCCCCCC(=O)O)c3cc(C)ccc3o2)cc1 | u | -18 | 5 | 12 | 5%
Cc1cc(C)cc(NC(=S)NCc2cccs2)c1 | -1% | -13 | 26* | -2 | 19%
COc1ccccc1CNC(=O)CN1C(=O)COc2ccc(S(=O)(=O)NC3CCCC3)cc21 | 37% | -31 | -10 | 21* | 18%
COc1ccc(NC(=O)Cn2cnc3sc(C)c(S(=O)(=O)N4CCOCC4)c3c2=O)cc1Cl | 27% | -30 | 13 | -1 | u
CCN(c1ccccc1)S(=O)(=O)c1cccc(C(=O)NCC(c2ccc(F)cc2)N2CCOCC2)c1 (configuration not stated) | x | -16 | x | x | x
O=C1Nc2ccccc2CCC1Sc1nnc(-c2ccc(Cl)cc2)s1 (configuration not stated) | u | u | -4 | -2 | 13µM*
O=[N+]([O-])c1ccc(N=Cc2sc3ccccc3c2O)cc1 | 33% | 7 | 108* | 43* | 10%
CCn1nc(C)cc1C(=O)Sc1cccc(Br)c1 | -4% | -107* | -4 | -3 | 16%
COc1cc(OC)c(NC(=O)CCc2nc(C3=CCN(Cc4cccc(Cl)c4)CC3)no2)cc1Cl | x | -6 | x | x | x
CCN(CC)S(=O)(=O)c1nnc(NC(=O)COc2ccc(C)cc2)s1 | x | -4 | x | x | x
Cc1cc2c(s1)c(C=O)c(C(=O)NCc1ccccc1F)n2C | -21% | x | x | x | u
CCCn1c(SCC(=O)c2c(N)n(C3CC3)c(=O)[nH]c2=O)nnc1-c1ccncc1 | u | 0 | x | x | u
CCN1CCN(c2ccc(S(=O)(=O)N3CCCCC3)cc2NC(=O)c2ccc(F)cc2)CC1 | 9.3µM* | 4 | -8 | -4 | u
Cc1cc(C(=O)Nc2ccc(Cl)cc2)n(-c2ccccc2)n1 | u | -14 | 31 | 19* | 21%
COC(=O)C1=C(c2ccccc2OCc2ccccc2)C[C@@H]2CC[C@H]1N2C(=O)NCc1ccc(C(F)(F)F)cc1 | u | -3 | x | x | 13µM*
CC(C)CCNC(=O)C(c1ccco1)N(Cc1ccc(F)cc1)C(=O)c1snc(C(N)=O)c1N (configuration not stated) | 22% | 16 | -16 | -3 | x
COc1ccc(C2CC(c3c(O)n(C4CCCCC4)c(=O)[nH]c3=O)=Nc3ccccc3S2)cc1 (configuration not stated) | x | -4 | x | x | x
C/C=C(/C)C(=O)Nc1cccc(C2=NOC3(C2)C[C@@H](C(N)=O)N(C(=O)/C=C/CC)C3)c1 (some centres not stated) | 55% | 21 | 2 | -3 | 42%
CN(C)c1ccc(/C=N/Nc2cccc(C(=O)O)c2)cc1 | u | 65 | 198* | 68* | 123%
COc1ccc(-c2cn(-c3ccc(Br)cc3)c3[n+]2CCS3)cc1 | u | -90* | -9 | -2 | 1µM*
COc1cc(SC)ccc1C(=O)N(C)Cc1ccccc1 | 21% | -12 | 28 | 22* | 7%
SMILES | Pf growth 96h | HCMV antiviral | Shiga inhibitor | CHX counter | Pf growth 48h
CCOC(=O)C1(CCOC)CCN(C(C)CCc2ccc(OC)cc2)CC1 (configuration not stated) | u | -26 | -1 | -4 | 9%
Cc1ccc2c(CN3C(=O)NC4(CCCCC4)C3=O)cc(=O)oc2c1C | 0.13µM* | 6 | 20 | 3 | 0%
CCc1c(-c2ccc(OC)c(OC)c2)ncn1CCc1ccccc1OC | x | -28 | x | x | x
C#Cc1cccc(Nc2nc(NC(C)C)nc3ccsc23)c1 | x | -13 | x | x | x
CCNC(=O)C1(C)CCCN(C(=O)c2cc(-c3ccccc3)cs2)C1 (configuration not stated) | x | 27 | x | x | x
CCC(=O)N1CCN(c2ccc(Cl)cc2NC(=O)Cc2ccc(Cl)cc2)CC1 | 13µM* | u | -17 | 2 | x
O=C(NCc1ccc(Cl)cc1)c1nccnc1CO | -9% | 21 | -13 | 12 | 20%
Fc1cccc(F)c1CSc1nc2ccccc2[nH]1 | x | 51 | 111* | 37* | 197%
COc1cc(CCN2C(=O)c3cccc4cccc(c34)C2=O)c(S(=O)(=O)NCCO)cc1OC | u | 61 | 30 | 0 | u
CCC(=O)N1CCc2cc(S(=O)(=O)CCC(=O)NCc3ccco3)ccc21 | u | u | -5 | -2 | -16%
CCCN(CCC)CCNC(=O)CCC(=O)Nc1ccc2nc(N3CCOCC3)cc(C)c2c1 | u | 297 | 75* | 40* | 63%
COC(=O)C1=C(c2ccc(-c3ccccc3)c(F)c2)C[C@@H]2CC[C@H]1N2C(=O)NC1CC1 | 2.9µM* | 6 | x | x | 4.7µM*
O=C(Nc1nc(SCc2ccc(F)cc2)ns1)c1ccco1 | u | 8 | 34 | 16* | 33%
COc1cc(/C=C2/SC(=S)N(CC3CCCO3)C2=O)ccc1O (configuration not stated) | u | -37 | 41* | 21* | 2%
COc1ccccc1C(CCNCc1ccc(N(C)C)cc1)c1ccc(OC(C)C)cc1 (configuration not stated) | 13µM* | -101* | -14 | -10 | 8.3µM*
COC(c1ccccc1)c1c(-c2ccccc2)nn(C)c1Cl (configuration not stated) | 12µM* | -23 | -5 | 1 | 13µM*
CCN(CCOC(=O)Nc1ccc(Cl)cc1)C(=O)Nc1ccc(Cl)cc1 | x | 9 | x | x | x
COc1ccccc1CNC(=O)Cc1csc(NC(=O)Nc2ccccc2OC)n1 | 13µM* | -4 | x | x | u
Cc1cc(C)c(S(=O)(=O)c2ccccc2)c(N2CCOCC2)n1 | -7% | -18 | -10 | -4 | u
CCn1c(C)nc2cc(C(=O)NNC(=S)Nc3ccc(OC)cc3)ccc21 | u | u | -3 | 9 | u
O=C(CN1CCOCC1)NCCc1ccccc1 | 10µM* | 1 | -15 | -2 | 8%
O=C(Nc1ccc(F)c(F)c1)c1ccc(F)c(S(=O)(=O)N2CCOCC2)c1 | u | x | -14 | -5 | u
COc1ccc(S(=O)(=O)NC(=O)C2(C)CCN2C(=O)C2(c3ccccc3)CCCC2)cc1 (configuration not stated) | x | 16 | x | x | x

Screening results deposited in PubChem by National Center for Advancing Translational Sciences (NCATS).
